Measurements taken from PubChem BioAssay AID1159580 (chemical genetic matrix, 2015).
Several values for one entry are separate records, joined by “and”; a condition that tells them apart may be missing. Equal values may be shown once. Among all 5,500 compounds or so, about 2,000 (36%) were called active. Not shown: some 18% with an inconclusive outcome. Cut-off read from the data, not from the text of the source: active = normalized growth mostly below about 0.91 (no sharp cut-off); inconclusive = no clear call, values can overlap the other calls; inactive = mostly above about 0.92. Some of the results follow.

Test: chemical genetic growth profiling, strain panel (AID 1159580);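 note: tested at 20 µM; growth read once vehicle control cultures reached saturation at 30 °C; 1 = growth at the plate median or of vehicle wells; lower values mean less growth of the strain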
Settings: S. cerevisiae deletion strains, growth OD

Measured: normalized growth

CSc1nc(NC(C)C)nc(NC(C)C)n1
inactive: locus YAL013W, strain DEP1, active compounds read low 1.01 | locus YAL021C, strain ccr4, active compounds read low 0.969 | locus YAL026C, strain drs2, active compounds read low 0.969 | locus YAL030W, strain snc1, active compounds read low 0.98 | locus YBL061C, strain skt5, active compounds read low 0.968 | locus YBR009C, strain hhf1, active compounds read low 0.979 | locus YBR021W, strain FUR4, active compounds read low 1.04 | locus YBR023C, strain chs3, active compounds read low 0.957 | locus YBR171W, strain sec66, active compounds read low 0.954 | locus YBR229C, strain ROT2, active compounds read low 0.999 | locus YBR231C, strain swc5, active compounds read low 0.961 | locus YBR279W, strain paf1, active compounds read low 0.972 | locus YCL011C, strain gbp2, active compounds read low 0.966 | locus YCL016C, strain dcc1, active compounds read low 0.967 | locus YCL029C, strain bik1, active compounds read low 1.01 | locus YCL061C, strain MRC1, active compounds read low 0.979 | locus YCL069W, strain vba3, active compounds read low 0.975 | locus YCR088W, strain abp1, active compounds read low 0.986 | locus YDL005C, strain med2, active compounds read low 0.981 | locus YDL035C, strain GPR1, active compounds read low 1.02 | locus YDL040C, strain nat1, active compounds read low 0.962 | locus YDL074C, strain BRE1, active compounds read low 1.01 | locus YDL101C, strain DUN1, active compounds read low 1.02 | locus YDL134C, strain PPH21, active compounds read low 1 | locus YDL185W, strain tfp1, active compounds read low 1.03 | locus YDL192W, strain arf1, active compounds read low 1.01 | locus YDR001C, strain nth1, active compounds read low 0.979 | locus YDR069C, strain doa4, active compounds read low 0.977 | locus YDR101C, strain arx1, active compounds read low 1.01 | locus YDR137W, strain rgp1, active compounds read low 0.848 | locus YDR150W, strain NUM1, active compounds read low 0.994 | locus YDR159W, strain sac3, active compounds read low 0.967 | locus YDR162C, strain NBP2, active compounds read low 1.02 | locus YDR195W, strain ref2 0.998 | locus YDR297W, strain sur2, active compounds read low 0.975 | locus YDR318W, strain mcm21, active compounds read low 1.03 | locus YDR334W, strain swr1, active compounds read low 0.968 | locus YDR335W, strain msn5, active compounds read low 0.969 | locus YDR388W, active compounds read low 1.01 | locus YDR392W, strain spt3, active compounds read low 0.958 | locus YDR502C, strain sam2, active compounds read low 1.01 | locus YEL003W, strain gim4, active compounds read low 0.972 | locus YEL037C, strain rad23, active compounds read low 0.975 | locus YEL061C, strain CIN8 (second series), active compounds read low 0.961 | locus YEL061C, strain CIN8, active compounds read low 1 | locus YER015W, strain faa2, active compounds read low 0.973 | locus YER016W, strain bim1, active compounds read low 0.966 | locus YER110C, active compounds read low 1 | locus YER111C, strain swi4, active compounds read low 0.977 | locus YER155C, strain BEM2 (second series), active compounds read low 0.952 | locus YER155C, strain BEM2, active compounds read low 1.01 | locus YER167W, strain BCK2, active compounds read low 0.995 | locus YFR010W, strain ubp6, active compounds read low 0.978 | locus YGL078C, strain dbp3, active compounds read low 1.01 | locus YGL086W, strain mad1, active compounds read low 1.01 | locus YGL167C, strain pmr1, active compounds read low 0.958 | locus YGL173C, strain kem1, active compounds read low 0.964 | locus YGL227W, strain vid30, active compounds read low 0.956 | locus YGL240W, strain doc1, active compounds read low 0.95 | locus YGL248W, strain PDE1, active compounds read low 1.01 | locus YGL253W, strain hxk2, active compounds read low 0.973 | locus YGR078C, strain PAC10, active compounds read low 1.01 | locus YGR135W, strain pre9, active compounds read low 1.01 | locus YGR229C, strain SMI1, active compounds read low 1.02 | locus YGR252W, strain gcn5, active compounds read low 1.14 | locus YHR013C, strain ard1, active compounds read low 0.944 | locus YHR027C, strain rpn1, active compounds read low 0.972 | locus YHR030C, strain SLT2, active compounds read low 1.02 and 1.03 | locus YHR079C, strain IRE1 (second series), active compounds read low 1.01 | locus YHR079C, strain IRE1, active compounds read low 1.03 | locus YHR094C, strain hxt1, active compounds read low 1 | locus YHR129C, strain ARP1, active compounds read low 1.01 | locus YHR142W, strain chs7, active compounds read low 0.95 | locus YHR200W, strain rpn10, active compounds read low 1.01 | locus YIL066C, strain RNR3, active compounds read low 1.03 | locus YIL073C, strain SPO22, active compounds read low 1.02 | locus YIL125W, strain kgd1, active compounds read low 1.01 | locus YIR030C, strain dcg1, active compounds read low 1.02 | locus YJL092W, strain hpr5, active compounds read low 0.981 | locus YJL095W, strain BCK1 (second series), active compounds read low 0.968 | locus YJL095W, strain BCK1, active compounds read low 0.988 and 0.974 | locus YJL115W, strain asf1, active compounds read low 0.978 | locus YJL129C, strain trk1, active compounds read low 0.962 | locus YJL134W, strain LCB3, active compounds read low 1.02 | locus YJL154C, strain vps35, active compounds read low 0.977 | locus YJL164C, strain tpk1, active compounds read low 0.969 | locus YJL166W, strain qcr8, active compounds read low 0.978 | locus YJL168C, strain set2, active compounds read low 1 | locus YJL187C, strain SWE1 (second series), active compounds read low 1.01 | locus YJL187C, strain SWE1, active compounds read low 0.973 | locus YJR043C, strain POL32, active compounds read low 1.02 | locus YJR066W, strain TOR1, active compounds read low 0.968
